Our source for the inhibition values is PubChem BioAssay AID1720 (National Center for Advancing Translational Sciences (NCATS), 2009).

Some of the results follow. Inconclusive results are not listed. Unmarked numbers belong to inactive results. Activity calls are given as the source filed them. No stated cut-off is given here; in the data, active means inhibition above about 40%; inconclusive means no clear call, values can overlap the other calls; inactive means below about 18%.

Sequence of Microtubule-associated protein tau (Homo sapiens) (P10636 561-689 P618L limits assumed): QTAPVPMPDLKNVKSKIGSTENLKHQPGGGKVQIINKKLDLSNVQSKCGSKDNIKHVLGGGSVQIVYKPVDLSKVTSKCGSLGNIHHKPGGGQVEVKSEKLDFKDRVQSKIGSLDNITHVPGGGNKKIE

For this assay, the target named is Microtubule-associated protein tau (Homo sapiens) (UniProt P10636). The assay can be described thus: Sedimentation Assay for Inhibitors of Tau Fibrillization. Conditions: recombinant tau K18 P301L (four-repeat tau fragment), sedimentation SDS-PAGE densitometry; at 100 µM; stronger effect = higher value. From the text:
NIH Molecular Libraries Probe Production Network [MLPCN] NIH Chemical Genomics Center [NCGC] MLPCN Grant: X01 MH083262-01 Assay Provider: Carlo Ballatore, University of Pennsylvania NCGC Assay Overview: The microtubule-associated protein tau is an abundant protein in the axons of neurons that stabilizes microtubules. With its ability to modulate microtubule dynamics, tau contributes directly or indirectly, to key structural and regulatory cellular functions. Particularly important is the influence tau exerts on axonal transport, which allows signaling molecules, trophic factors and other essential cellular constituents to travel along the axons. […] The ability of compounds to block tau fibrillization was assessed using a sedimentation assay. Unlike tau monomers, tau fibrils readily sediment upon centrifugation. Samples from the tau ThT confirmation assay treated with 100 uM compound (AID 1558) were centrifuged and the amount of tau present in the supernatant and pellet was determined. […]
NCGC Assay Protocol Summary: Human K18 P301L tau (15 uM) in assay buffer (20 uM heparin, 12.5 uM Thioflavine T, 100 mM sodium acetate pH 7) was centrifuged at 186,000 x g for 30 min and the supernatant removed from the pellet. Pellets were resuspended in a volume equal to the supernatant and equal amounts of supernatants and pellet were analyzed by SDS-PAGE using a 12.5% acrylamide gel. […]
Turning to `CC(=O)Nc1sc(C)c2cnn(-c3ccccc3)c(=O)c12`, the inhibition (commonly how much of the control response was suppressed) was 5%.

On to `CCN(CC)c1ccc2oc(=O)c(C)nc2c1`, for which the inhibition is 59% (active).
